Experimental data taken from PubChem BioAssay (NCATS).
“And” between values parts separate entries of the source, which are not always exact repeats. Equal values may be shown once. Inconclusive results are not listed. Some structures have more than one record in an assay (separate samples or runs), and their calls can disagree. Values without a mark were called inactive. The source made the active and inactive calls. Calls follow the shape of the dose curve; as a rule, active = well fitted inhibition curve with a large enough effect; inconclusive = small, poorly fitted or top-dose-only effect; inactive = flat fitted curve, though single readings scatter.

Each molecule was assayed on KB-3-1 (assay: Cytotoxic Profiling of Annotated Libraries Using Quantitative High-Throughput Screening (AID 1296008; also: nearly all actives have a fitted effect of over 60% in size)). Conditions: Five cell lines viability, CellTiter-Glo ATP luminescence, 48-72 h; max response: stronger effect = lower value.
From the text: Cell-based phenotypic screening is a commonly used approach to discover biological pathways, novel drug targets, chemical probes and high-quality hit-to-lead molecules. Many hits identified from high-throughput screening campaign are ruled out through a series of follow-up potency, selectivity/specificity, and cytotoxicity assays. Prioritization of molecules with little or no cytotoxicity for a more in-depth downstream evaluation influence the future direction of projects, so cytotoxicity profiling of the screening libraries at early stage is essential for increasing the likelihood of candidate success. […] For the annotated library, we also examined the primary targets and mechanistic pathways regularly associated with cell death. To our knowledge, this is the first study to use high-throughput screening to profile large libraries for cytotoxicity assessment in both normal and cancer cell lines. In summary, the results generated here constitutes a valuable resource for the scientific community and provides insight on identifying cytotoxic compounds with particular mechanisms of action, and prioritizing compounds with suitable cytotoxicity profile for further evaluation.
A pintool (Kalypsys) was used to transfer 23 nL of compound solution to the 1536-well assay plates. After 48 or 72 hr incubation at 37 degree Celsius, 5% CO2 and 95% humidity, 2.5 uL of CellTiter-Glo (Promega) was dispensed into each well using a dispenser (Aspect Automation, St. Paul, MN) with solenoid valves (Lee Valves, Westbrook CT). Plates were left at room temperature for 10 min before imaging the ATP-coupled luminescence using a ViewLux microplate imager (PerkinElmer, Waltham, MA).
% is scaled to controls: 0 for no effect and ±100 for the full control effect; potency is read from the fitted curve at half-maximal effect.

SMILES | max response | Potency | outcome
CC(C)(C)C(=O)C(Oc1ccc(Cl)cc1)n1ccnc1 (stereo not given) | -11% and -12.3% | – | –
Cc1cc(N)c2ccccc2[n+]1CCCCCCCCCC[n+]1c(C)cc(N)c2ccccc21 | -23.8% | 9.2 µM (active) | –
CC(=O)Oc1ccc(C2(c3ccc(OC(C)=O)cc3)C(=O)Nc3ccccc32)cc1 | -1.67% and 11.5% | – | –
CC1(C)[C@@H]2CC[C@@]1(C)C(=O)C2 | -13.1% | – | –
O=C(CCCN1CCN(c2ccccn2)CC1)c1ccc(F)cc1 | 7.83% and 2.47% | – | –
C[C@@H]1CC[C@@]2(OC1)O[C@H]1C[C@H]3[C@@H]4CC[C@H]5C[C@@H](O)CC[C@]5(C)[C@H]4CC(=O)[C@]3(C)[C@H]1[C@@H]2C | 1.37% | – | –
CCCCOc1cc(C(=O)OCCN(CC)CC)ccc1N | 6.85% | 4.95 µM (active) | –
CN1CCCCC1CCN1c2ccccc2Sc2ccc(S(C)=O)cc21 (stereo not given) | -15.2% and 0.424% | – | –
CCCCCCCCCCCCCCCC(=O)NCCO | -1.52% | – | –
CCCCC(CC)COC(=O)c1ccccc1O (stereo not given) | -6.97% | – | –
COc1cc(C(=O)N2CCOCC2)cc(OC)c1OC | 4.09% and 1.86% | – | –
COCCOC(=O)C1=C(C)NC(C)=C(C(=O)OC/C=C/c2ccccc2)C1c1cccc([N+](=O)[O-])c1 (stereo not given) | 22.9% | – | –
Nc1nc2c(ncn2CCC(CO)CO)c(=O)[nH]1 | 13.5% and 1.71% | – | –
O=C1O[C@H]([C@@H](O)CO)C(O)=C1O | -6.89% and 6.42% | – | –
C[C@@H](O)[C@H](N)C(=O)O | 1.86% | – | –
CC1CC(OC(=O)C(O)c2ccccc2)CC(C)(C)N1C (stereo not given) | 1.03% and 0.565% | – | –
CC(=O)NC(Cc1ccccc1)C(=O)O (stereo not given) | 1.12% and 4.36% | – | –
C/C(=C(\CCOP(=O)(O)O)SC(=O)c1ccccc1)N(C=O)Cc1cnc(C)nc1N | 9.44% | – | –
N[C@H]1C(O)O[C@H](CO)[C@@H](O)[C@@H]1O (stereo not given in full) | 2.62% | – | –

SMILES | max response | Potency | outcome
CCOC(=O)c1ccc(O)cc1 | -4.79% | – | –
COc1ccccc1O | -18.3% and -7.82% | – | –
C[C@@H]1CCN(C(=O)[C@H](CCCN=C(N)N)NS(=O)(=O)c2cccc3c2NC[C@H](C)C3)[C@@H](C(=O)O)C1 | 1.81% | – | –
CN(C)CCN(Cc1ccccc1)c1ccccn1 | -7.24% | – | –
c1ccc2c(CC3=NCCN3)cccc2c1 | -1.96% and -17.3% and -10.3% | – | –
CCOc1ccc2ccccc2c1C(=O)N[C@@H]1C(=O)N2[C@@H]1SC(C)(C)[C@@H]2C(=O)O | -11.5% and -0.445% | – | –
C[C@H]1O[C@H](O[C@H]2[C@H](O)[C@@H](O)[C@@H](O[C@H]3[C@H](O)[C@@H](O)[C@H](O)O[C@@H]3CO)O[C@@H]2CO)[C@H](O)[C@@H](O)[C@@H]1N[C@H]1C=C(CO)[C@@H](O)[C@H](O)[C@H]1O | -3.3% | – | –
CC(=O)Nc1ccc(/C=N/NC(N)=S)cc1 | -10.7% and 2.19% | – | –
CC(C(O)c1ccc(O)cc1)N1CCC(Cc2ccccc2)CC1 (stereo not given) | -5.14% | – | inactive
O=c1[nH]c(=O)c2[nH]c(=O)[nH]c2[nH]1 | 23.1% and -16.9% | – | –
Cc1c(Cl)cccc1Nc1ccccc1C(=O)O | -2.57% | – | –
CN1[C@@H]2CC[C@H]1CC(OC(=O)C(O)c1ccccc1)C2 (stereo not given in full) | 3.38% and -1.31% and -10.9% | – | –
C[C@]12CC[C@@H]3c4ccc(O)cc4CC[C@H]3[C@@H]1CCC2=O | 23.7% | – | –
C[C@]12CC[C@@H]3c4ccc(O)cc4CC[C@H]3[C@@H]1CC[C@@H]2OC(=O)CCC1CCCC1 | -5.64% and 15.4% | – | –
CC(O)COc1ccccc1 (stereo not given) | 5.08% | – | –
NCCNCCNCCNCCN | -4.72% | – | –
Oc1cn2c(n1)Nc1ccc(Cl)c(Cl)c1C2 | -2.96% and -14.6% | – | –
COc1cc(C)c(Cc2cnc(N)nc2N)cc1OC | 7.84% | – | –
